Assay outcomes as filed in PubChem BioAssay.
Most compounds without a hit are left out; they make up all but 6.8% or so of the library.
MCF10A rereplic – induces DNA re-replication in MCF 10a normal breast cells; actives 2.9% (n = 350,000); MCF 10A DNA re-replication, Hoechst nuclear intensity, 48 h; Potency, µM (highest dose often 46.1 µM), without a hit: at the highest dose activity, positive = re-replication, hits mostly activators; AID 624296; further: % of control where 0% means no effect; nearly all actives have a fitted effect of over 50% in size
TSG101-PTAP inh – blocks PTAP/TSG101 interaction to inhibit HIV-1 budding; Q99816; Fluorescence polarization, FITC-PTAP peptide / Tsg101 binding; Potency, µM (titrated, usually from 115 µM), inactives show at the top dose activity change, negative = inhibition, hits mostly inhibitors; 340,000 tested, under 10 active; AID 493005; active means well fitted inhibition curve with a large enough effect in the main read-out, with a control signal flat, not every such curve was filed as active; inconclusive means small, poorly fitted or top-dose-only effect, or effect the other way, or a change in a side signal; inactive means no such curve, though single readings can be large or run the other way; further: % of control where 0% means no effect
Target sequence (Q99816 whole entry, looked up): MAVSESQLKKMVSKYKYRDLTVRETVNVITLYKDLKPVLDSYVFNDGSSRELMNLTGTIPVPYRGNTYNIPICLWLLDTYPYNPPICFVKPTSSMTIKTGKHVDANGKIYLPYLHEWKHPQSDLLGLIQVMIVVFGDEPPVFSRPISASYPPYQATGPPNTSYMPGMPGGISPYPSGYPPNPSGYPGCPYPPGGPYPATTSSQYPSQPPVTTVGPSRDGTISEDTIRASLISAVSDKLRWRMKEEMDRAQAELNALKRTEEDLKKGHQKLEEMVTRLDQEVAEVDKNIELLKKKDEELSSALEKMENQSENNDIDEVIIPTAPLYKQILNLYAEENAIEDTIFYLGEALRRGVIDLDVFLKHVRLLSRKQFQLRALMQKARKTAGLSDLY
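FP read-out: FITC-PTAP peptide, 50 nM final, binding Tsg101 binding domain, 10 uM final; 20 min, r.t.; 10 mM HEPES pH 7.5, 0.15 M NaCl, 0.01% Tween 20, 3 mM EDTA, 0.1 mM TCEP.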
SW480 rereplic – induces DNA re-replication in SW480 colon adenocarcinoma cells | SW480 DNA re-replication, Hoechst DNA content imaging, 48 h | Potency, µM (series often up to 46.1 µM), for inactives: at the highest dose re-replication activation, hits mostly activators | actives 1.8% (n = 340,000) | AID 624297; further: % of control where 0% means no effect; nearly all actives have a fitted effect of over 55% in size
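Image-based DNA-content assay: after two days of treatment, nuclei were labelled with the DNA dye Hoechst and imaged, and hits were compounds raising the count of nuclei showing high fluorescence intensity.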
PINK1 modulator – PINK1 expression modulation; PINK1 immunofluorescence, high-content cytometry, 24 h; Potency, µM (top dose mostly 76.6 µM), for the others: top-dose activation (PINK1 increase), most hits filed as activators; actives 0.2% (n = 410,000); AID 624263; active means well fitted activation curve with a large enough effect; inconclusive means small, poorly fitted or top-dose-only effect; cell line not stated here; further: % of control where 0% means no effect; nearly all actives have a fitted effect of over 65% in size
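Fluorescence from anti-PINK1 antibody, together with nuclear and cell stains, was scanned on a laser-scanning cytometer. Before staining, stable-line cells were incubated 24 hours with compounds at 5 concentrations; primary antibody 12 h at 10 degrees C.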
KB-3-1 cytotox – KB-3-1 parental cell cytotoxicity; KB-3-1 viability, CellTiter-Glo ATP luminescence, 72 h; Potency, µM (top dose mostly 46.1 µM), most hits filed as cytotoxic; actives 1.4% (n = 400,000); AID 1347075; further: on the % scale 0 is the no-effect control and ±100 the full control effect; nearly all actives have a fitted effect of over 60% in size
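Screening of KB-3-1 cells (DMEM, 10% FBS, phenol-red free) ran from lowest to highest compound concentration; after 72 h at 37 °C viability was read luminescently and curves fitted.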
KB-V1 MDR tox – KB-V1 MDR subline cytotoxicity; Potency, µM (series often up to 46.1 µM), usual class: cytotoxic; actives 3.4% (n = 400,000); AID 1347076; KB-V1 MDR cells viability, CellTiter-Glo, 72 h; further: on the % scale 0 is the no-effect control and ±100 the full control effect; nearly all actives have a fitted effect of over 60% in size
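KB-V1 MDR subline cells in DMEM (phenol-red free, 10% FBS) exposed to compounds in qHTS concentration series for 72 h at 37 degrees C. Viability read by CellTiter-Glo luminescence; concentration-effect curves fitted after normalization and correction.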
Numbers without * were called inactive; i = inactive; u = inconclusive; x = not tested or not shown; ! = not confirmed by another sample; [ ] = dose if it differs, or a comment. Unless noted, the call rests on the fitted dose curve; in most records, active means well fitted curve in the direction sought with a large enough effect; inconclusive means small, poorly fitted or top-dose-only effect, or another doubt; inactive means no such curve, though single readings can be large; an effect the other way counts as inactive or inconclusive. Potency means the concentration at half of the fitted maximal effect.

SMILES	MCF10A rereplic	TSG101-PTAP inh	SW480 rereplic	PINK1 modulator	KB-3-1 cytotox	KB-V1 MDR tox
[O]=[Cr](=[O])([OH])[O][Cr](=[O])(=[O])[OH]	12µM*!	x	u	x	x	x
O=[N+]([O-])c1ccc(-[n+]2c(-c3ccccc3)cc(-c3ccccc3)cc2-c2ccccc2)cc1	0%	-5%	-4%	0%	i	i
Cc1sc2ncnc(N3CCC(C(=O)Nc4ccc(C#N)c(Cl)c4)CC3)c2c1C	13µM*	-4%	0%	-2%	i	i
CCOC(=O)C(O)(c1ccc(N(CC)C(=O)OC)cc1)C(F)(F)F (stereo not drawn)	-1%	-1%	-18%	6%[38.3 µM]	i	21µM*
O=[N+]([O-])c1ccc(F)c([N+](=O)[O-])c1	13%	x	-1%	x	x	x
O=C(NN=Cc1ccc(N(CCCl)CCCl)cc1)c1cc(=O)[nH]c(=O)[nH]1	u	-4%	7.3µM*	-1%	i	i
CC(C)N1C(=O)/C(=C/C=C/c2ccco2)C(=O)N(Cc2ccco2)C1=O	9.2µM*	-2%	u	3%	u	u
Cc1cccc(N2CCN(C(=O)c3ccc(CNc4c(N5CCC(C)CC5)c(=O)c4=O)cc3)CC2)c1C	-9%	-5%	5%	0%	i	i
COc1ccc(-n2c(/C=C/c3ccc(O)cc3)nc3ccccc3c2=O)cc1	0.82µM*	1%	-3%	0%	u	u
Cc1ccc(N/N=C/C=C/c2ccco2)cc1	12µM*	-2%	21µM*	6%	i	i
COc1cc2c(c(OC)c1OC)-c1ccc(OC)c(=O)cc1[C@@H](NC(C)=O)CC2	0.042µM*	-2%	0.0046µM*	4%	0.073µM*	7.3µM*
COc1cc2c(c(OC)c1OC)-c1ccc(O)c(=O)cc1[C@@H](N)CC2	-1%	-5%	6%	21%	i	i
CCN(CC)c1ccc2c(cc1=O)[C@@H](NC)CCc1cc(OC)c(OC)c(OC)c1-2	1.3µM*	-5%	1µM*	12%	0.92µM*	6.5µM*
O=[N+]([O-])c1ccccc1-c1cc(-c2ccccc2)cc(-c2ccccc2)[n+]1Cc1ccccc1Cl	u	-1%	u	u	9.2µM*	i
COc1cc2nc(N3CCCN(C)CC3)nc(N(C)C3CCN(C)CC3)c2cc1OC	x	x	x	-1%	i	i
CC(=O)c1ccc(NC(=O)CSc2nc(=O)cc(N)n2-c2ccccc2)cc1	-20%	0%	62%[1.84 µM]	-1%	i	i
c1ccc(CCN2CCCCC2)cc1	x	x	x	x	i	i
NC(Cc1ccc(Oc2cc(I)c(O)c(I)c2)c(I)c1)C(=O)O (stereo not drawn)	7%	x	4%	x	x	x
C=CCN=C=S	-1%	x	-1%	x	x	x
Nc1c(C(=O)NCCCc2ccccc2)c2nc3ccccc3nc2n1Cc1cccs1	u	0%	2.9µM*	18%[38.3 µM]	u	15µM*
O=c1c2ccccc2nc(/C=C/c2ccc(O)cc2)n1-c1cccc(O)c1	23µM*	4%	u	u	i	i
Cc1ccc(Cn2cc(C=O)c(-c3ccc(C)cc3)n2)cc1	u	1%	10%	1%	i	16µM*
c1cc2c(cc1NC1=NCCO1)CCCC2	u	-6%	u	3%	15µM*	u
